Experimental data published in PMC12136788.
Substitutions are numbered along the chain they refer to. The full ranking holds about 24,000 sequences; the median of “enrichment r” is about 0.99, and the highest 2% start at about 3.7. The list comes from a sample in which the highest values are over-represented; it also holds similar and randomly drawn sequences.

T1: UNK ZnF1-3 (human, UniProt Q9C0B0 31-174)
T1 sequence: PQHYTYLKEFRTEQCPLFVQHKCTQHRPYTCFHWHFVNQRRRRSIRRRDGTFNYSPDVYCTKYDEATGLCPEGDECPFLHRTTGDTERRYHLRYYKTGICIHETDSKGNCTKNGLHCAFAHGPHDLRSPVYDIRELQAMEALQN

B1: 112904347_112904467_7746_CDS_ENSMUSG00000036862_ENSMUST00000078482|mouse|control|control (ssRNA)
RNA: GGGAGUUCUACAGUCCGACGAUCUGUGGCCUCCAGGGUGAGCAGGGUGGAACCAGGGGGCAAAUCUUCAGACACAGCAACACGGUAGUGUGGCAAUGUGAAGCUUGGGGCAUGGUCAUUCUGGUCCUUCAGCUGCACAUGCACCAACAGAGGAUUGAGCAUCA
B2: chrX:40988281:40988282:+_ENSG00000124486_ENST00000378308|hu_mus|FALSE|FALSE (ssRNA)
RNA: GGGAGUUCUACAGUCCGACGAUCUUCAAUCUGUGGAGGAGCAUCACCUUGACCUUGCUCAUCAGGAGGAGUUGCAGGGGAAUUUUCAUUGGACGAAUCAGGCGAUGAAGUCUGAUUCUGUUGGAGGGGGGGCUGAGACUGUCCCAACAGAGGAUUGAGCAUCA
B3: chr6:17872010:17872011:+_ENSMUSG00000029534_ENSMUST00000127322|mus_mus|motif|central (ssRNA)
RNA: GGGAGUUCUACAGUCCGACGAUCUCACUGUCUCCUCUCUUCAGGAUGUGUUCUGGUGGGAGGAUUAAGCUUUUCAUUUCGGGUAGAUAUUUUGGCACGUGUGGAUUAAAUUCCACAGCUCUGUGGAUGGCUUCUACUGCAUUCCAACAGAGGAUUGAGCAUCA
B4: chr9:37441256:37441257:-_ENSG00000168795_ENST00000307750|hu_hu|FALSE|FALSE (ssRNA)
RNA: GGGAGUUCUACAGUCCGACGAUCAGGCCCAGCCUCUGGACUCAACAAAUAGGGGGCCUCACUCUCCAGCCUGCAGUCACUAGUGGUGUUUGGAAUAUUAUCAUCAUUGUUCUGAUUUGCAGUAAAGUUAUUUCCUCUGCUCUUCAACAGAGGAUUGAGCAUCA
B5: 80013064_80013876_841_CDS_ENSG00000169727_ENST00000578552|human|control|control (ssRNA)
RNA: GGGAGUUCUACAGUCCGACGAUCCUCAGGGAAGUCACAGUGAUCAAAGGAAGCCAGCAGGAGGCACUUGGCAGCCUGCUUGUACUUCCUGGCGGCCAGCUCUGCCAAGCCUGCGGCACACUUGAGCUUGGUGAGGAUGGCCUGCAACAGAGGAUUGAGCAUCA
B6: chrX:40988281:40988282:+_ENSG00000124486_ENST00000378308|hu_hu|FALSE|FALSE (ssRNA)
RNA: B2 RNA with U29G, A36U, A39G, A63U, A66G, A75C, C93A
B7: 5790880_5791000_6181_CDS_ENSG00000108021_ENST00000328090|human|control|control (ssRNA)
RNA: GGGAGUUCUACAGUCCGACGAUCGAAGUUCAACGACGACUCAUAGCCAUCUGUGGGAACAUCUUUUUUCCUGGUGUAACUACCUCUUAAAGUAUAAGAAUCCUCCAAAUCCAGUCUGGGAUUUCUACAAUCACCAAGCAGGUCCAACAGAGGAUUGAGCAUCA
B8: chr12:133780691:133780692:+_ENSG00000090612_ENST00000541009|hu_hu|motif|central (ssRNA)
RNA: GGGAGUUCUACAGUCCGACGAUCUCAUAUGGUUUUUCACCUGAAUGAGUUCUCAUGUGUAUAAUUAGGUAUGACUUGCUGCGGAAAGCUUUCCCACAUUCACUGCACCCAUAAGGCUUUUCCCCUGCAUGAGUUCGCUGAUGUCAACAGAGGAUUGAGCAUCA
B9: 5036412_5036532_457_CDS_ENSMUSG00000022536_ENSMUST00000115844|mouse|control|control (ssRNA)
RNA: GGGAGUUCUACAGUCCGACGAUCGCCUGAAGUCACCCUCUUCUUUCCUUCUCCCAUGUUCUUCUUCACCUUCCCUUCAGACAGGCUAAGCUUGCGUUUCUCAUCACCUGAGUUUGGCCUACUUCUCUCCUCACUGGAAUUACGCAACAGAGGAUUGAGCAUCA
B10: chr5:37680062:37680063:+_ENSMUSG00000029121_ENSMUST00000031004|mus_hu|mus_mus_mus_hu_False|58_98 (ssRNA)
RNA: GGGAGUUCUACAGUCCGACGAUCUUUGGGUGUAGCUGGCACCUCGUACACAGGACCGUCAUACAUGCCCCUGGAAACACUAUGCAAUCCAAAAACCUUAUUCCUGAUUUUGACGCGCUGGUACAGGUGCUCCGGGAACGCCUUCAACAGAGGAUUGAGCAUCA
B11: chr2:27118074:27118075:-_ENSMUSG00000009621_ENSMUST00000056176|mus_hu|FALSE|FALSE (ssRNA)
RNA: GGGAGUUCUACAGUCCGACGAUCAUUCACAGAUAUAUAACGGGAGAUUUGGAUGAAAUAAUUACAAACUUUUUUCCCCUUAAAAAACAAACAAGCCAAACAAAACACAAACAAAACAAAAACCCCAAAACCAAAACACAAGACCAACAGAGGAUUGAGCAUCA
B12: chr6:86474593:86474594:-_ENSMUSG00000051695_ENSMUST00000053015|mus_hu|FALSE|FALSE (ssRNA)
RNA: GGGAGUUCUACAGUCCGACGAUCACAUUUCUUAUCGACAAACAGAAAUAAAAUUCAUGAGCCAAAAAACCCAAAACAAAACUAAAAACAGGGAAAAGCUUAUAAAACUAAAUAUGGAUCCCAGCAUUAACAGCUGAACAGAGACAACAGAGGAUUGAGCAUCA
B13: chr6:86474593:86474594:-_ENSMUSG00000051695_ENSMUST00000053015|mus_hu|motif|central (ssRNA)
RNA: B12 RNA with U82G, A83G
B14: chr7:97619395:97619396:-_ENSMUSG00000030614_ENSMUST00000032843|mus_mus|motif|central (ssRNA)
RNA: GGGAGUUCUACAGUCCGACGAUCCAGGGAUGCAUAGGUCUUCAAAGCUUCAUAUUUAACCUUGAAACUGUUUCGGAAAACGGAGUUUGCCAUUAUGCCAGACAAACUACUACUUGUUCCAAAGACCAAAGUUCCAUGUAUAUUCAACAGAGGAUUGAGCAUCA
B15: 90301638_90312025_2792_CDS_ENSG00000196730_ENST00000408954|human|control|control (ssRNA)
RNA: GGGAGUUCUACAGUCCGACGAUCGACAACAACAUGGAUUGACGUGGGAUCAUUUGCAGCAAAAUAGUCAUAACAGCAGAAAUACACAGGAUUUCCAGAGAACUCCCACACGCUGAAAUCGCCAACUCCAUUCAAAUAAGCGUUCAACAGAGGAUUGAGCAUCA
B16: chr2:131139019:131139020:-_ENSMUSG00000048911_ENSMUST00000059372|mus_mus|FALSE|FALSE (ssRNA)
RNA: GGGAGUUCUACAGUCCGACGAUCGAUAUAGAUGUUGAGAGGCAGAUUCUGGAAUCCAAUAUUAGGCAUCCUGAAGUUAUAAUGUGGGAAAUCUGAGCUCAUGGAUGAACCGGGCGACGGGCAGCGGGCGUGCGGGCGGCGGCGCAACAGAGGAUUGAGCAUCA
B17: chr11:77336104:77336105:-_ENSG00000074201_ENST00000525064|hu_mus|hu_hu_hu_mus_False|98_108 (ssRNA)
RNA: GGGAGUUCUACAGUCCGACGAUCCUCGCACAUUGCAGUGAACAUUGCCUCCAAUGCUGACUUAUCACUGGGCACAAAUCGAAAUUCAGAAAUGGGUUCAACAUCAUCAUUGUCUUCCUCAUCUUCAUCAGAGAGAGGUUCUUUCAACAGAGGAUUGAGCAUCA
B18: 49074419_49074539_462_3pUTR_ENSMUSG00000020346_ENSMUST00000109194|mouse|control|control (ssRNA)
RNA: GGGAGUUCUACAGUCCGACGAUCCACAGGCAAUGACCAGGAUGGGGAUCUGCACUGGUGAGGGGGUCACAGGCACACGGGGCCAGGCUGGAGGGGCCACAGUGGGAACUCUCCACCUCUGCCUCCACAAAGCAUAAUGCUCCUCAACAGAGGAUUGAGCAUCA
B19: chr8:92086081:92086082:+_ENSG00000155100_ENST00000285420|hu_mus|motif|central (ssRNA)
RNA: GGGAGUUCUACAGUCCGACGAUCAAUCCGAGGUGGUUGAUUCUCAAGUACCAAGUUUGAAAUGUUAACAGCAACAGAAUCGGUCUUACUGUCCUUGAAAGUCAAUUGCUUCAAUUGCUCCAGUUCUUCCCUGUGUUUUUGCUCCAACAGAGGAUUGAGCAUCA
B20: chr3:10015032:10015033:+_ENSMUSG00000027533_ENSMUST00000029046|mus_mus|mus_mus_mus_hu_True|38_48 (ssRNA)
RNA: GGGAGUUCUACAGUCCGACGAUCGUUUUUACCAUCACAAGUGAUGAUACAAUCUGGCUUGGCCAUUGCGCCCAUUUUUCGCAAAGCCAGUCCUACUCCUAGCUCUUUCAUGUAUUCAUCAAAGCCUUUGCUGUCCACCAGGCGCAACAGAGGAUUGAGCAUCA
B21: chr2:48026839:48026840:+_ENSG00000116062_ENST00000540021|hu_hu|hu_hu_hu_mus_False|18_48 (ssRNA)
RNA: GGGAGUUCUACAGUCCGACGAUCAUAGUGAGCCACUAGCGUCCUAAAUCUGGAACAGUGGCGGUCAUCCGAAAACUGGCCGAUGAAAAACUUUCCCAGUGAAGUGUCCACAAAGCACACACCAUAUACACGAGUGUGACCAGACAACAGAGGAUUGAGCAUCA
B22: chr11:46405157:46405158:+_ENSG00000110492_ENST00000395566|hu_hu|hu_hu_hu_mus_False|18_28 (ssRNA)
RNA: GGGAGUUCUACAGUCCGACGAUCCCCUCCCCACUUUGGGCACUUGGUGUGGGCGUGAGAGGACAGGCGUGAUUGACAGAGCUGACAGGAAGACAAAAGGCACUGGUGGGUCACAUCUCGGGCCUGGGGGAGAGGAGGGCUCCGCAACAGAGGAUUGAGCAUCA
B23: chr11:46405157:46405158:+_ENSG00000110492_ENST00000395566|hu_hu|hu_hu_hu_mus_False|18_108 (ssRNA)
RNA: B22 RNA with C28U, C29A, C30G, C31G, A32G, C33G, U35G, U36G, C111U, C113U
B24: chr11:46405157:46405158:+_ENSG00000110492_ENST00000395566|hu_hu|hu_hu_hu_mus_False|58_108 (ssRNA)
RNA: GGGAGUUCUACAGUCCGACGAUCCCCUUAGGGGUGGGGGCACUUGGUGUGGGCGUGAGAGGACAGGCGUGAUUGACAAAGCUAACGGGAAGACAAAAGGCACUGGUGGGUUAUAUCUUGGGCCUGUGGGAGAGGAGGGCUCCGCAACAGAGGAUUGAGCAUCA
B25: chr11:46405157:46405158:+_ENSG00000110492_ENST00000395566|hu_hu|hu_hu_hu_mus_False|1_18 (ssRNA)
RNA: B22 RNA with C111U, C113U, G138C, C139G, C141G, C142G
B26: chr11:46405157:46405158:+_ENSG00000110492_ENST00000395566|hu_hu|hu_hu_hu_mus_False|98_108 (ssRNA)
RNA: B24 RNA with G39C, C40U, A41G, C42G, U43G, U44G, G45A, A78G, A83G, G86A
B27: chr11:46405157:46405158:+_ENSG00000110492_ENST00000395566|hu_hu|hu_hu_hu_mus_False|8_108 (ssRNA)
RNA: B24 RNA with A78G, A83G, G86A, G128A, A132G, G134A, A135G

Target: T1, UNK ZnF1-3
Assay: nsRBNS (natural sequence RNA bind-n-seq); RBNS binding buffer (assumed for nsRBNS): 25 mM Tris pH 7.5, 150 mM KCl, 3 mM MgCl2, 0.01% Triton X-100, 500 ug/ml BSA, 20 U/ml SUPERase-In, 4 C; UNK is unkempt and MSI1 is Musashi-1; names of the RNAs are library labels; protein concentration not given here; high values mean tight binding

Binder | binding signal [enrichment R]
B1 | 1.43
B2 | 1.31
B3 | 0.937
B4 | 0.924
B5 | 0.285
B6 | 1.24
B7 | 1.18
B8 | 0.705
B9 | 0.512
B10 | 0.673
B11 | 3.28
B12 | 5.48
B13 | 4.53
B14 | 0.591
B15 | 2.03
B16 | 0.719
B17 | 0.914
B18 | 0.862
B19 | 1.01
B20 | 0.575
B21 | 1.2
B22 | 3.48
B23 | 4.17
B24 | 3.45
B25 | 3.4
B26 | 3.34
B27 | 4.04
